A selection: hits, their analogues and other compounds. The true share with any hit is near 7.4%.
Rab9 prom act: activators of Rab9 promoter. 320,000 tested, 2.8% active. Potency, µM (doses to about 9.22 µM), for the others: top-dose activation, negative = inhibition, usual class: activators. AID 485297. Huh7 Rab9 promoter-luciferase reporter, luminescence, 24 h; also: % of control where 0% means no effect; nearly all actives have a fitted effect of over 60% in size
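Luciferase signal after 10 min detection reagent at ambient indicates Rab9 promoter upregulation; stably transfected Huh7 cells were treated 24 h with compound in DMSO at 37 °C, 5% CO2.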
ELG1 genotox: induces genotoxicity in HEK293T cells with luciferase-tagged ELG1; HEK293T ELG1-luciferase reporter, luminescence, 16 h; Potency, µM (series often up to 46 µM), inactives show at the highest dose activity change, positive = activation, most hits filed as activators; 330,000 tested, 1.3% active; AID 504466; also: % of control where 0% means no effect; nearly all actives have a fitted effect of over 60% in size
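Luminescence read-out: rising ELG1-luciferase signal, reflecting elevated ELG1 protein under genetic stress, flags genotoxic compounds. Cells were treated for 16 hr at 37 °C before ONE-Glo detection.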
FLuc modulator: inhibits or activates purified firefly luciferase, miR-21 counter-screen | AID 588342 | Potency, µM (series often up to 57.5 µM), without a hit: top-dose activity change, negative = inhibition, hits mostly inhibitors | 360,000 tested, 6.9% active | purified FLuc, Km substrates, luminescence inhibition;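 also: plate controls were vehicle for no effect and reference inhibitor for full effect; nearly all actives have a fitted effect of over 55% in size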
Target sequence (P08659 whole entry, looked up): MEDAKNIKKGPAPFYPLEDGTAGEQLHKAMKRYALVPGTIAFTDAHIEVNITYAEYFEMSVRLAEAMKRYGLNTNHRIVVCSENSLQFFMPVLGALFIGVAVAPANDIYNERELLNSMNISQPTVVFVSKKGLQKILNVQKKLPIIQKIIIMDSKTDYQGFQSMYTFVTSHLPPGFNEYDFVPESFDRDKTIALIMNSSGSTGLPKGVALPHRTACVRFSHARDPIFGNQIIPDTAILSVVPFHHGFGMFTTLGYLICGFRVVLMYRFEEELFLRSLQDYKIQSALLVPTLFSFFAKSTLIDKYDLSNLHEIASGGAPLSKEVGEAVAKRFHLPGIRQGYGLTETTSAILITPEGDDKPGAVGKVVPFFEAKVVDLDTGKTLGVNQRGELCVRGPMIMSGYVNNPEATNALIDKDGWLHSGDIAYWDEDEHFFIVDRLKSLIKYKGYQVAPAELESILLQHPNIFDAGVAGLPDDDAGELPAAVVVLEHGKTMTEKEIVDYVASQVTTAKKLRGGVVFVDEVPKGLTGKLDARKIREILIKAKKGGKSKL
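Biochemical qHTS of compounds, final roughly 60 µM downward over six points, against 10 nM purified firefly luciferase using Km concentrations of substrates (10 uM D-luciferin, 10 uM ATP) in Tris acetate pH 7.5 buffer; luminescence output.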
SMN2 splice up: SMN2 splice variant enhancement | HEK293 SMN2-luciferase splicing reporter, luminescence, 30-36 h | Potency, µM (series often up to 46.1 µM), for the others: at the top dose activity change, positive = activation, hits mostly activators | 210,000 tested, 2.8% active | AID 1458; also: % of control where 0% means no effect; nearly all actives have a fitted effect of over 55% in size
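HEK293 cells carry an SMN2 […]–luciferase reporter in which exon 7 inclusion puts luciferase in frame. Cells were plated 10-12 h before compound addition, then incubated 30-36 h at 37C. ONE-Glo luminescence was read; sodium butyrate at 4.5 mM final served as control.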
Luc counter: counter-screen: inhibitors of Kinase-Glo firefly luciferase | Q27757 | Kinase-Glo luciferase, ATP luminescence, 8 min | Potency, µM (doses to about 38.3 µM), for inactives: top-dose activity change, negative = inhibition, hits mostly inhibitors | 200,000 tested, 0.28% active | AID 1379; also: % is scaled to controls: 0 for no effect and ±100 for the full control effect; nearly all actives have a fitted effect of over 60% in size
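Light output from Kinase-Glo luciferase with luciferin and 10 uM ATP in 50 mM imidazole pH 7.2, KCl, MgCl2, Tween 20, BSA; compound pin-delivered, 8-min ambient incubation, then luminescence read.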
NPC1 promoter act: activates the NPC1 promoter; Huh7 NPC1 promoter luciferase reporter, 24 h; AID 485313; 320,000 tested, 2.4% active; Potency, µM (doses to about 9.22 µM), for inactives: at the highest dose activation, most hits filed as activators; also: % of control where 0% means no effect; nearly all actives have a fitted effect of over 60% in size
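NPC1 promoter–luciferase Huh7 cells; 24 h compound; luminescence.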
* hit, by the source's call; ? = inconclusive; · = no result shown; [ ] = another dose, or the depositor's remark. Calls follow the shape of the dose curve; as a rule, active = well fitted curve in the direction sought with a large enough effect; inconclusive = small, poorly fitted or top-dose-only effect, or another doubt; inactive = no such curve, though single readings can be large; an effect the other way counts as inactive or inconclusive. Potency is read from the fitted curve at half-maximal effect.

SMILES	Rab9 prom act	ELG1 genotox	FLuc modulator	SMN2 splice up	Luc counter	NPC1 promoter act
C=CCn1c(C)cc(C(=O)CN2C(=O)c3ccccc3S2(=O)=O)c1C	-35%	-4%	1.5µM*	·	·	-32%
O=C(CS(=O)(=O)c1cccc2nsnc12)N1CCN(c2cccc(C(F)(F)F)c2)CC1	·	·	-1%	·	·	·
O=C(Nc1scc(-c2ccccc2)c1C(=O)O)c1ccco1	29%	?	11µM*	?	-3%	17%
CCc1ccccc1NC(=O)CSc1nc2c(oc3ccccc32)c(=O)n1C	·	·	1%	-9%	·	·
Brc1cccc(-c2n[nH]c(-c3ccccc3)n2)c1	3.5µM*	2.3µM*	3µM*	10µM*	-3%	6.3µM*
CNC(=S)N1N=C2c3ccccc3CCC2C1c1ccccc1Cl (configuration not stated)	-6%	-3%	-4%	·	·	-6%
CCOC(=O)c1c(C)[nH]c(N=Nc2ccc(OC)cc2)c1C	?	?	7.6µM*	·	·	3.5µM*
Cc1ccc(S(=O)(=O)N2CCOCC2)cc1NC(=O)c1cc2c(s1)CCC2	-4%	-5%	1%	-16%	21%	-2%
Cc1c(/C(O)=C2/C(=O)C(=O)N(CCN3CCOCC3)C2c2cccs2)cnn1-c1ccccc1 (configuration not stated)	1.3µM*	1.8µM*	9.5µM*	?	-3%	4.5µM*
COc1cc(Cl)c(NC(=O)CN(C)S(=O)(=O)c2ccc3[nH]c4c(c3c2)CCCC4)c(OC)c1	·	·	-5%	·	·	·
CC(C)(C)c1ccc(-c2noc(CCC(=O)NCC3CCCO3)n2)cc1 (configuration not stated)	-20%	14%	1.9µM*	-58%	-2%	-15%
CCC(=O)c1ccc2ncccc2c1	2%	7%	?	24%	2%	-3%
CCc1ccccc1NC(=O)c1cnc2scc(C)n2c1=O	29%	15%	?	?	2%	21%
Cc1ccc(C(=O)Nc2cccc(C(=O)N/N=C/c3ccccc3F)c2)cc1	1.6µM*	?	5.4µM*	·	·	2µM*
COc1ccc(C2Oc3cc(OC)cc(OC)c3CC2O)cc1 (configuration not stated)	·	·	·	1%	4%	·
O=C(NCCCO)c1nc2ccccc2s1	3%	16%	-10%	6%	-4%	9%
C=CCNC(=O)c1ccc(NC(=O)C2=CSCCO2)cc1	0.79µM*	?	12µM*	·	·	0.89µM*
CC(=O)c1ccc(NC(=O)Nc2ccccc2)cc1	0.32µM*	1.8µM*	7.6µM*	11µM*	-6%	0.45µM*
COc1ccc(O)c(C(=O)c2cnn(-c3ccc(Cl)cc3)c2)c1	18%	4%	17µM*	·	·	4%
COc1ccc(NC(=O)Nc2ccccc2F)cc1Cl	1.4µM*	5.2µM*	?	10µM*	-8%	1.8µM*
COC(=O)C1CC1C(NC(=O)[C@@H]1CCCN1)c1ccccc1 (some centres not stated)	·	·	·	-1%	1%	·
O=C(Nc1ccccn1)c1onc2c1CCCC2	0.4µM*	?	0.76µM*	0.71µM*	13µM*	0.35µM*
Cc1oc(C(C)(C)C)cc1C(=O)Nc1cccc(/C=C\C(=O)O)c1	2%	9%	8.5µM*	8%	3%	2%
Cc1ccc(Cl)cc1NC(=O)C1CCCN(S(=O)(=O)c2c(C)noc2/C=C/N(C)C)C1 (configuration not stated)	·	·	-6%	-6%	·	·
C=C(C)Cn1c(SCC(=O)c2ccc(OC)cc2)nc2sc3c(c2c1=O)CCCC3	·	·	-7%	1%	·	·
SMILES	Rab9 prom act	ELG1 genotox	FLuc modulator	SMN2 splice up	Luc counter	NPC1 promoter act
Cc1cc(=O)n2[nH]c(C)c(-c3ccc(Cl)cc3)c2n1	0%	-25%	11%	-60%	-3%	-4%
CCOc1ccc2nc(N3CCCC(C(=O)NCc4ccc(OC)cc4)C3)sc2c1 (configuration not stated)	·	·	2.4µM*	13µM*	·	·
COc1ccc(OCCn2c(=O)sc3ccccc32)cc1	?	?	19µM*	?	0%	?
CC(CN(C)C)C(C)(O)Cc1ccc(Cl)cc1 (configuration not stated)	·	·	·	·	2%[39.9 µM]	·
COc1ccc2c(c1)c(=O)oc1c(C)c(OC(C)C(=O)N[C@@H](Cc3c[nH]c4ccc(O)cc34)C(=O)O)ccc12 (some centres not stated)	-3%	-2%	12µM*	·	·	9%
CCN(C(=O)CSc1nnc(Nc2ccc(OC)cc2)s1)C1CCS(=O)(=O)C1 (configuration not stated)	·	15%	·	·	·	·
CCCCNC(=O)c1cc(-c2ccc3c(c2)OCO3)on1	2µM*	?	2.7µM*	·	·	3.5µM*
COc1ccc(CC(=O)N/N=C/C=C/c2ccc3c(c2)OCO3)cc1OC	0%	3%	-6%	·	·	1%
Cc1ccc(O)c(NC(=O)c2cc(-c3ccc4c(c3)OCO4)on2)c1	·	·	?	17%	·	·
CCOC(=O)c1c(C)[nH]c(CCC(=O)Nc2ccc(Cl)cc2C)c1C	·	·	-2%	·	·	·
Cc1cccc(C(=O)O/N=C2\CCS(=O)(=O)c3sccc32)c1	3%	0%	3.4µM*	-8%	-1%	4%
O=C1SC(c2ccccc2)=C/C1=C\N1CCCCC1	20%	10%	19µM*	-8%	0%	18%
Cc1noc(C)c1COC(=O)CCCc1nc2ccccc2s1	7%	3%	-6%	16%	0%	1%
CCc1ccc2oc(-c3cc(N=Cc4cccc(OC)c4O)ccc3O)nc2c1	4µM*	?	0.43µM*	14µM*	-8%	4.5µM*
CCn1nnc2cc(C(=O)Nc3ccc(Br)cc3F)ccc21	·	·	-4%	·	·	·
CCCCCCCCCCCCC/C=C/[C@@H](O)C(CO)NC(C)=O (some centres not stated)	·	·	·	2%	-2%	·
O=C(CN1C(=O)c2ccccc2C1=O)Nc1ccc(-c2nc3ccccc3o2)cc1	-1%	-1%	-11%	-2%	-1%	5%
COc1ccccc1Nc1nnc(SCC2CCCCO2)s1 (configuration not stated)	2.5µM*	?	1.5µM*	?	8.9µM*	3.5µM*
Cc1nn(-c2ccccc2)c(C)c1CN	-10%	2%	-1%	·	-4%	-3%
Cc1ccc(C)c(N2CCN(C(=O)c3cc(C)nc4c3c(C)nn4-c3cccc(F)c3)CC2)c1	·	·	1%	·	·	·
COc1ccc(Nc2nc(-c3cccs3)cs2)c(OC)c1	2.2µM*	5.2µM*	4.8µM*	·	-1%	?
CC(C)C(=O)Nc1ccc2oc(-c3cc(F)c(F)cc3Cl)nc2c1	?	?	?	?	-1%	?
N/C(CS(=O)(=O)c1ccccn1)=N\OC(=O)c1ccccc1Cl	2.2µM*	?	?	·	·	2µM*
COc1ccc(NC(=O)CSc2nc(N)c3cc4c(nc3n2)CCCC4)c(OC)c1	2%	4%	12µM*	9%	-5%	15%
CC(C)NC(=O)NC(=O)COc1c(F)c(F)cc(F)c1F	2%	-2%	1%	23%	-5%	-2%
CCc1ccc(NC(=O)NC2CCCCCCC2)cc1	1.1µM*	?	3.8µM*	·	·	0.71µM*

Assay outcomes deposited in PubChem by National Center for Advancing Translational Sciences (NCATS).
